In PubChem BioAssay (NCATS):
Records with an inconclusive call do not appear. Unmarked numbers belong to inactive results. The source made the active and inactive calls. Calls follow the shape of the dose curve; as a rule, active = well fitted inhibition curve with a large enough effect; inconclusive = small, poorly fitted or top-dose-only effect; inactive = flat fitted curve, though single readings scatter.

system: KB-3-1; experiment: Cytotoxic Profiling of Annotated Libraries Using Quantitative High-Throughput Screening (AID 1296008); conditions: Five cell lines viability, CellTiter-Glo ATP luminescence, 48-72 h; max response: active compounds read low; also: nearly all actives have a fitted effect of over 60% in size
In short: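 Cytotoxicity was measured as CellTiter-Glo ATP luminescence, read after 10 min at room temperature. Compound treatment of the cells lasted 48 or 72 hr at 37 degrees Celsius in a qHTS format.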
% is scaled to controls: 0 for no effect and ±100 for the full control effect; potency is read from the fitted curve at half-maximal effect.

Q: `C=C1c2cccc(O)c2C(O)=C2C(=O)[C@]3(O)C(O)=C(C(N)=O)C(=O)[C@@H](N(C)C)[C@@H]3[C@@H](O)[C@H]12` was tested. Which max response did it give?
A: Its max response is -4.44%.

Q: `C/C=C/c1ccc(O)c(OC)c1` was tested. Which max response did it give?
A: Its max response is -3.67%.

Q: `CC(=C(CCOC(=O)C(C)C)SSC(CCOC(=O)C(C)C)=C(C)N(C=O)Cc1cnc(C)nc1N)N(C=O)Cc1cnc(C)nc1N` was tested. Which max response did it give?
A: Its max response is 1.98%.

Q: `C=C[C@H]1CN2CC[C@H]1C[C@@H]2[C@@H](O)c1ccnc2ccc(OC)cc12` was tested. Which max response did it give?
A: The max response was -6.93%.

Q: For `O=C1C(CCS(=O)c2ccccc2)C(=O)N(c2ccccc2)N1c1ccccc1` (stereo not drawn), which max response is on record?
A: The max response was 4.22%.

Q: With `Cc1c[nH]c2ccccc12` as the compound, how does the max response read?
A: Its max response is 8.35%.

Q: With `Cc1ccc(-c2ncc(Cl)cc2-c2ccc(S(C)(=O)=O)cc2)cn1` as the compound, how does the max response read?
A: The max response was -5.38%.

Q: `CC(=O)OCC1=C(C(=O)O)N2C(=O)[C@@H](NC(=O)CSc3ccncc3)[C@H]2SC1` was tested. Which max response did it give?
A: The max response was 2.34%.

Q: How did the max response turn out when `CN(C)CCC[C@@]1(c2ccc(F)cc2)OCc2cc(C#N)ccc21` was run?
A: Its max response is -13.4%.

Q: For `CCC(CC)(CC(=O)Nc1cccc(/C=C/c2nc(C3CCC3)cs2)c1)C(=O)O`, which max response is on record?
A: The max response was -22.9%.

Q: How did the max response turn out when `O=[N+]([O-])c1ccc(/C=N\O)o1` was run?
A: The max response was -13.1%.

Q: How did the max response turn out when `CCN1CCN(C(=O)N[C@@H](C(=O)N[C@@H]2C(=O)N3C(C(=O)O)=C(CSc4nnnn4C)CS[C@H]23)c2ccc(O)cc2)C(=O)C1=O` was run?
A: Its max response is -4.94%.

Q: How did the Potency turn out when `C[C@H]1O[C@@H](O[C@H]2CC[C@@]3(C)[C@H](CC[C@@H]4[C@@H]3C[C@@H](O)[C@]3(C)[C@@H](C5=CC(=O)OC5)CC[C@]43O)C2)C[C@H](O)[C@@H]1O[C@H]1C[C@H](O)[C@H](O[C@H]2C[C@H](O)[C@H](O[C@@H]3O[C@H](CO)[C@@H](O)[C@H](O)[C@H]3O)[C@@H](C)O2)[C@@H](C)O1` was run?
A: Its Potency is 259 nM (active).
